Experimental data reported in PubChem BioAssay (NCATS).
Where “and” joins values, the source holds several entries; their conditions need not be identical. Equal values may be shown once. Records with an inconclusive call do not appear. Calls of active or inactive are those of the source. Calls come from the whole dose curve; as a rule, active = well fitted cell-killing curve with a large enough effect; inconclusive = small, poorly fitted or top-dose-only effect; inactive = flat fitted curve, though single readings scatter.

Assay: Cellular viability qHTS for adrenocortical cancer (ACC) cell line SW-13 (AID 1963989); note: nearly all actives have a fitted effect of over 65% in size;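 for activity (max response): cells grown in serum-free medium with ITS supplement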
Settings: SW-13 ACC cells viability, CellTiter-Glo, 48 h; activity (max response): stronger effect = lower value
Description: PI: Naris Nilubol, MD Surgical Oncology Program, National Cancer Institute (NCI) National Institute of Health (NIH), Bethesda, Maryland Adrenocortical cancer (ACC) is a rare malignancy with poor survival outcomes and few treatment options. Currently, mitotane is the only FDA-approved therapy for ACC. Although adjuvant radiation therapy is rarely utilized, it has the potential to improve survival in select cases. Through a quantitative high-throughput drug screen (qHTS), we identified auranofin (AF), a thioredoxin reductase (TXNRD) inhibitor, as a promising candidate drug. This study aims to evaluate whether AF can enhance the efficacy of radiation therapy in the treatment of ACC. Two human ACC cell lines, SW-13 and NCI-H295R, were screened using the National Center for Advancing Translational Sciences (NCATS) Pharmaceutical Collection (NPC) and the Mechanism Interrogation PlatE (MIPE) library (~4,991 compounds). CellTiter-Glo (Cat # G7570, Promega, Madison, WI) was utilized to measure cell viability. Described herein are the results of the corresponding viability assay.
PROTOCOL TABLE (as described by Inglese J, Shamu CE and Guy RK. 2007) SEQUENCE No. (e.g., 1, 2, 3, etc.); […] (e.g., Cells, Incubation, Reagent, etc.); VALUE; DESCRIPTION. 1; Cells; 5 uL; white, solid-bottom, 1536-well tissue-culture treated plates. 2; Time; overnight culture at 37C with 5% CO2. 3; Compounds and control; 23 nL; Kalypsis pin tool (Wako USA) equipped with a 1536-well pin head to transfer to the assay plates. 4; Time; 48 hours; 37C with 5% CO2. 5; Reagent; 4 uL; CellTiter-Glo luminescent substrate mix. 6; Time; 20 min at room temperature. 7; Detection; Luminescence; ViewLux plate reader NOTES (numbers refer to Sequence numbers above) 1. SW13 cells were harvested from a T175 flask and resuspended in ITS-supplemented DMEM serum-free medium at a concentration of 300 000 cells/mL. Then 5 uL of resuspended cells were dispensed into each well of white, solid-bottom, 1536-well tissue-culture-treated plates using a multidrop combi dispenser. The plates were covered with stainless steel gasket lids. 2-3. The plates were cultured overnight at 37C with 5% CO2. Twenty-three nL of compounds (eight selected concentrations from the NPC / MIPE) or positive control (10 mM stock of bortezomib) in DMSO was transferred to each well of the assay plate using a pin tool (Kalypsys, San Diego, CA, USA). The final concentration of the compounds in the 5 uL assay volume ranged from 0.5 nM to 46 uM. 4-6. After 48 hours of incubation at 37C and 5% CO2, 4 uL of CellTilter-Glo luminescent substrate mix (Promega, Madison, WI, USA) was added to each well. Then the plates were incubated for 20 minutes at room temperature. 7. After incubation, luminescence was measured using a ViewLux plate reader (PerkinElmer, Waltham, MA, USA) with a clear filter was used to measure the number of metabolically competent cells. To determine compound activity in the qHTS assay, the titration-response data for each sample was plotted and modeled by a four-parameter logistic fit yielding IC50 and efficacy (maximal response) values. […] REFERENCES: Inglese J, Shamu CE and Guy RK, Reporting data from high throughput screening of small molecule libraries, Nature Chemical Biology, 2007, 3(8): 438-441. doi.org/10.1038/nchembio0807-438.
% is set by controls: 0 for no effect and ±100 for the full control effect.

Row | SMILES | Potency | activity (max response)
1 | OC(c1cc(C(F)(F)F)nc2c(C(F)(F)F)cccc12)C1CCCCN1 (stereo not given) | 22.4 µM (active) | –
2 | Cc1ccnc2c1NC(=O)c1cccnc1N2C1CC1 | – | -0.191% (inactive)
3 | CC(=O)NC(=O)c1ccccc1O | – | -23.9% (inactive)
4 | CC1(C)O[C@@H]2C[C@H]3[C@@H]4C[C@H](F)C5=CC(=O)CC[C@]5(C)[C@H]4[C@@H](O)C[C@]3(C)[C@]2(C(=O)CO)O1 | – | 3.69% (inactive)
5 | COc1cc2[nH]c(=O)[nH]c(=O)c2cc1OC | – | 11.4% (inactive)
6 | CCC(=O)NCC[C@@H]1CCc2ccc3c(c21)CCO3 | – | -6.57% (inactive)
7 | CCCC(=O)O[C@]1(C(=O)CO)CC[C@H]2[C@@H]3CCC4=CC(=O)CC[C@]4(C)[C@H]3[C@@H](O)C[C@@]21C | – | -3.14% (inactive)
8 | Cc1ccc(O)c2ncccc12 | – | 11.9% (inactive)
9 | CN[C@@H]1[C@H](O[C@H]2[C@H](O[C@@H]3[C@@H](O)[C@H](O)[C@@H](N=C(N)N)[C@H](O)[C@H]3N=C(N)N)O[C@@H](C)[C@]2(O)C=O)O[C@@H](CO)[C@H](O)[C@H]1O | – | 6.19% (inactive)
10 | COc1cc(OC)cc(OC)c1 | – | 5.62% (inactive)
11 | NC1CCN(c2cccc(Cl)n2)CC1 | – | 2.41% (inactive)
12 | O=S(=O)(Nc1ccc(-c2cccnc2)c2cccnc12)c1cccc(C(F)(F)F)c1 | 4.47 µM (active) | –
13 | Cc1cc2cc3c(C)cc(=O)oc3c(C)c2o1 | – | 0.204% (inactive) and 7.11% (inactive)
14 | CCNC(=O)CCC/C=C\C[C@@H]1[C@@H](/C=C/C(O)CCc2ccccc2)[C@@H](O)C[C@@H]1O (stereo not given in full) | – | -10.9% (inactive)
15 | CC(C)NNC(=O)c1ccncc1 | – | 1.43% (inactive)
16 | CN(C)C/C=C/C(=O)Nc1ccc(C(=O)Nc2cccc(Nc3ncc(Cl)c(-c4c[nH]c5ccccc45)n3)c2)cc1 | 0.282 µM (active) | –
17 | CCCC(=O)O[C@]1(C(=O)COC(=O)CC)CC[C@H]2[C@@H]3CCC4=CC(=O)CC[C@]4(C)[C@H]3[C@@H](O)C[C@@]21C | – | 8.42% (inactive)
18 | CC(C)(O)[C@H]1CC[C@@](C)([C@H]2[C@@H](O)C[C@@]3(C)[C@@H]4C[C@H](O[C@@H]5O[C@H](CO)[C@@H](O)[C@H](O)[C@H]5O)[C@H]5C(C)(C)[C@@H](O[C@@H]6OC[C@@H](O)[C@H](O)[C@H]6O)CC[C@@]56C[C@@]46CC[C@]23C)O1 | – | 1.01% (inactive)
19 | CCOC(=O)OC(C)OC1=C(C(=O)Nc2ccccn2)N(C)S(=O)(=O)c2ccccc21 (stereo not given) | – | 1.88% (inactive)
20 | COc1ccc(C2=N[C@H](c3ccc(Cl)cc3)[C@H](c3ccc(Cl)cc3)N2C(=O)N2CCNC(=O)C2)c(OC(C)C)c1 | 31.6 µM (active) | –

Row | SMILES | Potency | activity (max response)
21 | CCCCCCCCCCCCSCCOCCO | – | -3.34% (inactive)
22 | [O-][n+]1cccc(/C(Cl)=N/OC[C@@H](O)CN2CCCCC2)c1 | – | 9.86% (inactive)
23 | CC1=C(/C=C/C(C)=C/C=C/C(C)=C/C=C/C=C(C)/C=C/C=C(C)/C=C/C2=C(C)CCCC2(C)C)C(C)(C)CCC1 | – | -7.78% (inactive)
24 | CCCCC/C(C=O)=C\c1ccccc1 | – | 6.34% (inactive)
25 | c1cc(Nc2cc(C3CC3)[nH]n2)nc(Nc2ccc3nc[nH]c3c2)n1 | 0.224 µM (active) | –
26 | O=C(CN1C(=O)C2(CCCC2)NC[C@H]1c1cc(F)cc(F)c1)Nc1ccc2c(c1)C[C@@]1(C2)C(=O)Nc2ncccc21 | – | -4.31% (inactive)
27 | C=C1C[C@@]2(O)O[C@@]3(C[C@H]2C(C)C)[C@@H](C)CC[C@@H]13 | – | 6.19% (inactive)
28 | CC1=C(C(=O)O)N2C(=O)[C@@H](NC(=O)[C@H](N)C3=CCC=CC3)[C@H]2SC1 | – | -13.1% (inactive)
29 | Cc1nnc(C(C)C)n1C1CC2CCC(C1)N2CC[C@H](NC(=O)C1CCC(F)(F)CC1)c1ccccc1 (stereo not given in full) | – | 2.32% (inactive)
30 | C#Cc1cccc(Nc2ncnc3cc(OCCOC)c(OCCOC)cc23)c1 | 4.11 µM (active) and 8.91 µM (active) | –
31 | O=C(c1ccc(NS(=O)(=O)c2cccc3cccnc23)cc1)N1CCN(CC2CC2)CC1 | – | -19.6% (inactive)
32 | Cc1c(N)c(=O)n(-c2ccccc2)n1C | – | -4.39% (inactive)
33 | NC(=O)/C(=C/n1cnc(-c2cc(C(F)(F)F)cc(C(F)(F)F)c2)n1)c1cncnc1 | 3.98 µM (active) | –
34 | CCN(CCO)CCCOc1ccc2c(Nc3cc(CC(=O)Nc4cccc(F)c4)[nH]n3)ncnc2c1 | 20 µM (active) | –
35 | Oc1c(Cl)cc(Cl)c(Cl)c1Cc1c(O)c(Cl)cc(Cl)c1Cl | 1.84 µM (active) | –
36 | COc1ccc(-c2cc(=O)c3c(O)cc(O[C@@H]4O[C@H](CO[C@@H]5O[C@@H](C)[C@H](O)[C@@H](O)[C@H]5O)[C@@H](O)[C@H](O)[C@H]4O)cc3o2)cc1O | – | -2.14% (inactive) and 4.75% (inactive)
37 | Cn1cc(-c2cnn3c(N)c(Br)c([C@@H]4CCCNC4)nc23)cn1 | 12.6 µM (active) | –
38 | CCN1CCCC(OC(=O)C(c2ccccc2)c2ccccc2)C1 (stereo not given) | – | -12.5% (inactive)
39 | COc1cc(F)ccc1-c1ncnc(Nc2cccc(CS(C)(=N)=O)c2)n1 (stereo not given) | 6.31 µM (active) | –
40 | Cc1c(Cn2c(C)nc3c(C(=O)O)cc(N4CCOCC4)cc32)cccc1C(F)(F)F | – | 6.79% (inactive)
